Results as given in the supplement of paper PMC6411743.
± gives the standard deviation of the averaged measurements. Of roughly 5,400 targets only a part is listed; those with the largest changes were picked by preference.

Compound: Nc1nc2c(ncn2[C@@H]2O[C@H](COP(=O)(O)OP(=O)(O)OP(=O)(O)O)[C@@H](O)[C@H]2O)c(=O)[nH]1 [guanosine triphosphate]
Experiment: NP40-soluble protein abundance relative to vehicle (solubility fold change) (ratio); higher = more soluble protein in presence of GTP
Protocol: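 Solubility proteome profiling in Jurkat crude lysate. Lysate was treated with Mg-GTP (0.1-10 mM) for 10 min at room temperature and 3 min at 37 °C, then solubilised with 0.8% NP40 and benzonase, followed by ultracentrifugation. Proteins were quantified by TMT10 LC-MS/MS; the value is the NP40-soluble abundance relative to the NP40-processed vehicle, from 3 independent experiments.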

Chain of UniProt Q8WWI5 (Q8WWI5 whole entry): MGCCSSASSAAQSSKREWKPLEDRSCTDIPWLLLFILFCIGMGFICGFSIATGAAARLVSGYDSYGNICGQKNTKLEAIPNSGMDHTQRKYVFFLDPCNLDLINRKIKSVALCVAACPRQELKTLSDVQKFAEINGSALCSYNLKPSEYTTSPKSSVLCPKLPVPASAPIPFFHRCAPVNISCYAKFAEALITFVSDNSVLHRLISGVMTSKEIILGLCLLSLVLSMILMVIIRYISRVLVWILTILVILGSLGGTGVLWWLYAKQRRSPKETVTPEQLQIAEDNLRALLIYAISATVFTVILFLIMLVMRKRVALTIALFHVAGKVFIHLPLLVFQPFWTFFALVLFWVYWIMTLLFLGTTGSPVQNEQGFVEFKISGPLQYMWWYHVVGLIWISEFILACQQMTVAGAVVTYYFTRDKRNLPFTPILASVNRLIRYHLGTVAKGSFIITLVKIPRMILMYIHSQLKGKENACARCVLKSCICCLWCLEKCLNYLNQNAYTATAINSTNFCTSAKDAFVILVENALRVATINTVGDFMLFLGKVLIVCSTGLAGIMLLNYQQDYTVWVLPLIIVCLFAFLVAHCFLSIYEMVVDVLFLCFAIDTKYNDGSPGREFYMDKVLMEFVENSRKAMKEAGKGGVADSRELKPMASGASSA
Chain of UniProt Q13151 (Q13151 whole entry): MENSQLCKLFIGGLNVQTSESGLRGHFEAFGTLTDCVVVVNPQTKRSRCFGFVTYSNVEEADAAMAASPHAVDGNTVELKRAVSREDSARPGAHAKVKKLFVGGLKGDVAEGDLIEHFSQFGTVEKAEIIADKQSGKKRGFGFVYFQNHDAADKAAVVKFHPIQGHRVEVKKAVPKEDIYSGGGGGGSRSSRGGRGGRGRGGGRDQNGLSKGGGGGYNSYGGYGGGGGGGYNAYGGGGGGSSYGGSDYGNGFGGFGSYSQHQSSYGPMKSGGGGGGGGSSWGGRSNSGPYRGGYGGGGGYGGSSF
Chain of UniProt Q8IZ83 (Q8IZ83 whole entry): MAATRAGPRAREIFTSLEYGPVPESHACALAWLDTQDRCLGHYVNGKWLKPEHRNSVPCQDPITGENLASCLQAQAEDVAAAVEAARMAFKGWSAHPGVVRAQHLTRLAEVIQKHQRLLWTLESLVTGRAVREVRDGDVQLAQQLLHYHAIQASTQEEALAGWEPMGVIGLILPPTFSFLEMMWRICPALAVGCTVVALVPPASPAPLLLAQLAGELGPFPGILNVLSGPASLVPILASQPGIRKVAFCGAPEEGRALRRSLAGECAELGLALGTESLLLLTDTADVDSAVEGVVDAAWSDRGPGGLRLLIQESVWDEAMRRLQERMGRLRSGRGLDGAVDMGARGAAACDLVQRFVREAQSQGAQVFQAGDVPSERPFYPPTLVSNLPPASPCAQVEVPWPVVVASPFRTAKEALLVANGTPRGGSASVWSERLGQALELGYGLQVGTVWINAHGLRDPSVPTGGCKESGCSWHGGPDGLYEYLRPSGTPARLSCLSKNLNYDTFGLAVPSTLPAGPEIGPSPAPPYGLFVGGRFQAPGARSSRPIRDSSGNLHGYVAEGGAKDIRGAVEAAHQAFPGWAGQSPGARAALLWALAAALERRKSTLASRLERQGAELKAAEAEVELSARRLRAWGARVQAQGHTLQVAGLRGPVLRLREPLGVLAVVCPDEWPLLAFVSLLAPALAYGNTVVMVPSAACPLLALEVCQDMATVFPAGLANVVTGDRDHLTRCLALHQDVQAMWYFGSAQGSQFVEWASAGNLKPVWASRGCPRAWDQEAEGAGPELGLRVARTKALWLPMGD
Chain of UniProt Q8IY18 (Q8IY18 whole entry): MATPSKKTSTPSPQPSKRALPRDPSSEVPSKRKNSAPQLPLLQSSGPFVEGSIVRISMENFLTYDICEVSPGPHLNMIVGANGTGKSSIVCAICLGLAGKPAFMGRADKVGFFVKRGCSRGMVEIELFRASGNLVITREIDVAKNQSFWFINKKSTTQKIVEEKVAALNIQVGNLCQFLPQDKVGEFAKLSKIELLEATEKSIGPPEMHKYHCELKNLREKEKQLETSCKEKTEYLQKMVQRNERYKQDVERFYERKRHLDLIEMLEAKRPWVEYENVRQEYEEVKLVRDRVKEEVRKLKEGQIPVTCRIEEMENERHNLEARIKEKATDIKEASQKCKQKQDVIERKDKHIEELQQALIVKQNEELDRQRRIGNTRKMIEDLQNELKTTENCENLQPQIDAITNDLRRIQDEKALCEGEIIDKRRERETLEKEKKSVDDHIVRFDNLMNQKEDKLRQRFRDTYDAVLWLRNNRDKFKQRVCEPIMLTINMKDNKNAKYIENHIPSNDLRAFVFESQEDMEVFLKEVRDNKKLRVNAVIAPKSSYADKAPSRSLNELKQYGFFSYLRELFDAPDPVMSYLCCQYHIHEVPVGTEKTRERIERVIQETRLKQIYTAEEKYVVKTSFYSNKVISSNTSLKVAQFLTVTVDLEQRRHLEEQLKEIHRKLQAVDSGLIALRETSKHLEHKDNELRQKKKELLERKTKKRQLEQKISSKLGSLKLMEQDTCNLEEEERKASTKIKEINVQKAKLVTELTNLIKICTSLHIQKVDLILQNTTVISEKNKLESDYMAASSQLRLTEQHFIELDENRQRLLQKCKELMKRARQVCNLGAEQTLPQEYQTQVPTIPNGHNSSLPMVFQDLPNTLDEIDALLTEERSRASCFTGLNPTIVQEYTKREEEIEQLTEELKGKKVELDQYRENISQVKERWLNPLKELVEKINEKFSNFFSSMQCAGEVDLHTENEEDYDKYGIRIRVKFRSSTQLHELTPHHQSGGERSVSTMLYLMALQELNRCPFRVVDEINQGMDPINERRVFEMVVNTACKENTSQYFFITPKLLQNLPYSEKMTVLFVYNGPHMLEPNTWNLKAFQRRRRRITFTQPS

Target	NP40-soluble protein abundance (concentration: 0.1mM)	NP40-soluble protein abundance (concentration: 0.5mM)	NP40-soluble protein abundance (concentration: 1mM)	NP40-soluble protein abundance (concentration: 2mM)	NP40-soluble protein abundance (concentration: 4mM)	NP40-soluble protein abundance (concentration: 6mM)	NP40-soluble protein abundance (concentration: 8mM)	NP40-soluble protein abundance (concentration: 10mM)
ALDH16A1 (UniProt Q8IZ83)	1.11 ± 0.033	1.1 ± 0.076	1.13 ± 0.13	1.15 ± 0.12	1.16 ± 0.17	1.15 ± 0.15	1.16 ± 0.16	1.11 ± 0.15
UniProt Q13085|A0A087X126	1.09 ± 0.08	1.09 ± 0.11	1.03 ± 0.088	1.07 ± 0.14	1.05 ± 0.11	1.04 ± 0.097	0.975 ± 0.072	0.956 ± 0.056
SMC5 (UniProt Q8IY18)	1.026 ± 0.0089	1.06 ± 0.036	1.03 ± 0.025	1.02 ± 0.03	1.009 ± 0.0054	1.04 ± 0.019	1.05 ± 0.031	1.03 ± 0.021
SLC44A1 (UniProt Q8WWI5)	0.943 ± 0.066	0.931 ± 0.078	0.926 ± 0.061	0.894 ± 0.093	0.934 ± 0.07	0.879 ± 0.1	0.899 ± 0.1	0.938 ± 0.08
HNRNPA0 (UniProt Q13151)	0.975 ± 0.038	1 ± 0.024	1 ± 0.038	0.989 ± 0.05	0.967 ± 0.035	1 ± 0.046	1.01 ± 0.052	0.986 ± 0.058
